Reference: PubChem BioAssay AID1159580 (chemical genetic matrix, 2015)
Out of some 5,500 compounds screened, about 2,000 (36%) were called active. Another 18% or so got no clear call; they are omitted. Rule as the data show it: active = normalized growth mostly below about 0.91 (no sharp cut-off); inconclusive = no clear call, values can overlap the other calls; inactive = mostly above about 0.92. Some of the results follow.

Assay: chemical genetic growth profiling, strain panel (AID 1159580);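 also: tested at 20 µM; growth read once vehicle control cultures reached saturation at 30 °C; 1 = growth at the plate median or of vehicle wells; lower values mean less growth of the strain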
Settings: S. cerevisiae deletion strains, growth OD
[1] = locus YDL101C, strain DUN1, stronger effect = lower value
[2] = locus YHR030C, strain SLT2, stronger effect = lower value

Measured: normalized growth

Cc1cccc(NC(=S)NNC(=O)CSCc2cccc3ccccc23)c1
inactive: locus YAR019C, strain CDC15, stronger effect = lower value 0.986 | locus YBL105C, strain PKC1, stronger effect = lower value 0.988 | locus YBR135W, strain CKS1, stronger effect = lower value 0.999 | locus YBR136W, strain MEC1, stronger effect = lower value 0.974 | locus YBR160W, strain CDC28, stronger effect = lower value 1 | locus YDL017W, strain CDC7, stronger effect = lower value 0.987 | locus YDL028C, strain MPS1, stronger effect = lower value 0.984 | [1] 0.975 | locus YDL108W, strain KIN28, stronger effect = lower value 0.982 | locus YDL132W, strain cdc53, stronger effect = lower value 0.989 | locus YDL214C, strain PRR2, stronger effect = lower value 0.904 | locus YDR052C, strain DBF4, stronger effect = lower value 1 | locus YDR054C, strain cdc34, stronger effect = lower value 0.983 | locus YDR226W, strain ADK1, stronger effect = lower value 0.988 | locus YDR477W, strain SNF1, stronger effect = lower value 0.924 | locus YER123W, strain YCK3, stronger effect = lower value 0.851 | locus YER133W, strain GLC7, stronger effect = lower value 0.906 | locus YFL009W, strain cdc4, stronger effect = lower value 0.99 | locus YFL029C, strain CAK1, stronger effect = lower value 0.983 | locus YFR003C, strain YPI1, stronger effect = lower value 0.982 | locus YFR019W, strain FAB1, stronger effect = lower value 0.965 | locus YFR028C, strain CDC14, stronger effect = lower value 0.99 | locus YGR040W, strain KSS1, stronger effect = lower value 0.904 | locus YGR052W, strain FMP48, stronger effect = lower value 0.992 | locus YGR092W, strain DBF2, stronger effect = lower value 0.865 | [2] 0.997 | locus YHR079C, strain IRE1, stronger effect = lower value 0.992 | locus YHR082C, strain KSP1, stronger effect = lower value 0.983 | locus YHR205W, strain SCH9, stronger effect = lower value 0.963 | locus YIL147C, strain SLN1, stronger effect = lower value 0.972 | locus YJL095W, strain BCK1, stronger effect = lower value 0.995 | locus YJL128C, strain PBS2, stronger effect = lower value 0.96 | locus YJL157C, strain FAR1, stronger effect = lower value 0.881 | locus YJR016C, strain ILV3, stronger effect = lower value 0.984 | locus YJR066W, strain TOR1 (second series), stronger effect = lower value 0.866 | locus YJR066W, strain TOR1, stronger effect = lower value 0.981 | locus YKL048C, strain ELM1, stronger effect = lower value 0.991 | locus YKL067W, strain YNK1, stronger effect = lower value 0.914 | locus YKL101W, strain HSL1, stronger effect = lower value 0.929 | locus YKL193C, strain SDS22, stronger effect = lower value 0.989 | locus YKL203C, strain TOR2, stronger effect = lower value 0.989 | locus YLR113W, strain HOG1, stronger effect = lower value 0.962 | locus YLR133W, strain CKI1, stronger effect = lower value 0.948 | locus YLR403W, strain SFP1, stronger effect = lower value 0.909 | locus YML070W, strain DAK1, stronger effect = lower value 0.912 | locus YMR001C, strain CDC5, stronger effect = lower value 0.988 | locus YMR205C, strain PFK2 (second series), stronger effect = lower value 0.943 | locus YMR277W, strain FCP1, stronger effect = lower value 0.988 | locus YNL006W, strain LST8, stronger effect = lower value 0.986 | locus YNL020C, strain ARK1, stronger effect = lower value 0.925 | locus YNL161W, strain CBK1, stronger effect = lower value 0.984 | locus YNL183C, strain NPR1, stronger effect = lower value 0.996 | locus YNL207W, strain RIO2, stronger effect = lower value 0.983 | locus YNL222W, strain SSU72, stronger effect = lower value 0.991 | locus YNL307C, strain MCK1 (second series), stronger effect = lower value 0.922 | locus YOL078W, strain AVO1, stronger effect = lower value 0.988 | locus YOL136C, strain PFK27, stronger effect = lower value 0.925 | locus YOR061W, strain CKA2, stronger effect = lower value 0.904 | locus YOR119C, strain RIO1, stronger effect = lower value 0.965 | locus YOR231W, strain MKK1, stronger effect = lower value 0.982 | locus YOR329C, strain SCD5, stronger effect = lower value 0.981 | locus YPL031C, strain PHO85, stronger effect = lower value 0.904 | locus YPL153C, strain RAD53, stronger effect = lower value 0.91 | locus YPL204W, strain HRR25, stronger effect = lower value 0.914 | locus YPL209C, strain IPL1, stronger effect = lower value 0.983 | locus YPL256C, strain CLN2, stronger effect = lower value 1.01 | locus YPR025C, strain CCL1, stronger effect = lower value 0.99 | locus YPR106W, strain ISR1, stronger effect = lower value 0.99 | locus YPR111W, strain DBF20, stronger effect = lower value 0.99 | strain NNK1, stronger effect = lower value 0.982 | strain TSCII, stronger effect = lower value 0.988

O=C(CSCc1cccc2ccccc12)NNC(=O)c1ccc(F)cc1
inactive: locus YAL013W, strain DEP1, stronger effect = lower value 0.998 | locus YBR229C, strain ROT2, stronger effect = lower value 0.988 | locus YCL061C, strain MRC1, stronger effect = lower value 1 | [1] 1 | locus YDR150W, strain NUM1, stronger effect = lower value 0.979 | locus YEL061C, strain CIN8, stronger effect = lower value 0.992 | locus YGR078C, strain PAC10, stronger effect = lower value 0.993 | [2] 0.93 | locus YHR087W, strain rtc3, stronger effect = lower value 0.98 | locus YJR043C, strain POL32, stronger effect = lower value 0.988 | locus YJR075W, strain HOC1, stronger effect = lower value 0.983 | locus YKL190W, strain CNB1, stronger effect = lower value 0.991 | locus YLR039C, strain RIC1, stronger effect = lower value 0.958 | locus YLR058C, strain SHM2 (second series), stronger effect = lower value 0.982 | locus YLR085C, strain ARP6, stronger effect = lower value 0.978 | locus YLR262C, strain YPT6, stronger effect = lower value 0.919 | locus YML094W, strain GIM5, stronger effect = lower value 1.08 | locus YMR219W, strain ESC1, stronger effect = lower value 0.99 | locus YMR263W, strain SAP30, stronger effect = lower value 0.984 | locus YNL153C, strain GIM3, stronger effect = lower value 0.985 | locus YNL298W, strain CLA4 (second series), stronger effect = lower value 0.949 | locus YNL322C, strain KRE1, stronger effect = lower value 1 | locus YNR030W, strain Alg12, stronger effect = lower value 0.955 | locus YPL055C, strain LGE1, stronger effect = lower value 1 | locus YPL241C, strain CIN2, stronger effect = lower value 0.989 | locus YPR135W, strain CTF4, stronger effect = lower value 1.07
